Inconclusive results are not listed. Calls of active or inactive are those of the source. Rule for the calls, unless noted: active = hit-call score of the fitted dose curve at least 0.9, where 1 is the maximum; inactive = score below 0.9.

Assay [1] in a line: BSK_LPS_PGE2: BioMAP Diversity Plus: LPS Assay for Prostaglandin E2 (PGE2) Biomarker Activity (AID 2283082).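 For AC50: secreted prostaglandin E2 measured by ELISA in LPS-stimulated co-culture.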 Particulars: primary human HUVEC with PBMC; actives raise or lower the signal. An outline of the steps:
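Compounds were added to the LPS co-culture of endothelium and PBMC, and PGE2 was measured by ELISA after 24 h. Responses in either direction were fitted with DMSO as baseline.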

Read-out in assay [2]: Macrophage colony-stimulating factor (MCSF), CSF1 (gene 1435)
The assay can be described thus: BSK_LPS_MCSF: BioMAP Diversity Plus: LPS Assay for Macrophage colony-stimulating factor (MCSF) Biomarker Activity (AID 2283083). Particulars: primary human HUVEC with PBMC; actives raise or lower the signal. In a few lines:
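Bidirectional fitting against DMSO was applied to M-CSF levels read by ELISA at 24 h post-dose. The system pairs human umbilical vein endothelium with peripheral blood mononuclear cells; parallel SRB staining tracked cytotoxicity.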

Read-out in assay [3]: Tissue Factor, F3 (gene 2152)
The assay is described as follows: BSK_LPS_TissueFactor: BioMAP Diversity Plus: LPS Assay for Tissue Factor Biomarker Activity (AID 2283084). Particulars: primary human HUVEC with PBMC; actives raise or lower the signal. In a few lines:
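Compound was added to an endothelial cell/PBMC co-culture, and after 24 h tissue factor (CD142) was read by ELISA. Gain or loss of signal was fitted against a DMSO baseline, and parallel SRB staining (560 nm) tracked overt cytotoxicity.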

Read-out in assay [4]: Vascular cell adhesion molecule 1 (VCAM1), VCAM1 (gene 7412)
The assay can be described thus: BSK_LPS_VCAM1: BioMAP Diversity Plus: LPS Assay for Vascular cell adhesion molecule 1 (VCAM1) Biomarker Activity (AID 2283086). To be noted: primary human HUVEC with PBMC; actives raise or lower the signal. An outline of the steps:
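Cells are dosed in an LPS-stimulated endothelial/mononuclear co-culture and, after 24 h, VCAM-1 is quantified by ELISA. Activity in either direction is fitted relative to the DMSO negative control.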

Read-out in the next assay: CD38, CD38 (gene 952)
The assay can be described thus: BSK_SAg_CD38: BioMAP Diversity Plus: SAg Assay for CD38 Biomarker Activity (AID 2283087). Particulars: primary human HUVEC with PBMC; actives raise or lower the signal. In a few lines:
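CD38 quantified by ELISA (fluorescence) in a superantigen-activated endothelial cell–PBMC co-culture at 24 h post-dose. Activity fitted in both directions relative to DMSO; parallel SRB and Alamar Blue cytotoxicity read-outs.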

Read-out in another assay: CD40, CD40 (gene 958)
The assay is described as follows: BSK_SAg_CD40: BioMAP Diversity Plus: SAg Assay for CD40 Biomarker Activity (AID 2283088). Particulars: primary human HUVEC with PBMC; actives raise or lower the signal. An outline of the steps:
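CD40 is measured by fluorescence ELISA in an endothelial/PBMC primary human co-culture at 24 h post-dose. Fitting is bidirectional, DMSO baseline. Parallel SRB staining (560 nm) flags cytotoxicity.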

Read-out in another assay: CD69, CD69 (gene 969)
The assay is described as follows: BSK_SAg_CD69: BioMAP Diversity Plus: SAg Assay for CD69 Biomarker Activity (AID 2283089).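 For AC50: cell surface CD69 protein quantified by ELISA with fluorescence detection.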 To be noted: primary human HUVEC with PBMC; actives raise or lower the signal. In a few lines:
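Primary human vascular co-culture (umbilical vein endothelium with peripheral blood mononuclear cells) exposed to test chemical for 24 h. CD69 levels quantified by fluorescence ELISA; DMSO served as negative control for bidirectional fitting.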

Read-out in assay [5]: Monocyte Chemoattractant Protein-1 (MCP1), CCL2 (gene 6347)
The assay can be described thus: BSK_SAg_MCP1: BioMAP Diversity Plus: SAg Assay for Monocyte Chemoattractant Protein-1 (MCP1) Biomarker Activity (AID 2283090). To be noted: primary human HUVEC with PBMC; actives raise or lower the signal. In a few lines: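 Values derive from bidirectional fitting of ELISA-measured MCP1 against DMSO controls. Readings were taken 24 h after dosing human vascular endothelial cells co-cultured with peripheral blood mononuclear cells under superantigen stimulation.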

Read-out in assay [6]: E-selectin (Homo sapiens) (UniProt P16581)
The assay is described as follows: BSK_SAg_Eselectin: BioMAP Diversity Plus: SAg Assay for Eselectin Biomarker Activity (AID 2283091). Particulars: primary human HUVEC with PBMC; actives raise or lower the signal. In a few lines:
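Cell-surface E-selectin is read by ELISA at 24 h in the SAg co-culture of HUVEC and PBMC. Curves are fitted in both directions relative to DMSO. Parallel SRB total-protein staining tracks overt toxicity.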

Read-out in assay [7]: Monokine induced gamma interferon (MIG), CXCL9 (gene 4283)
The assay is described as follows: BSK_SAg_MIG: BioMAP Diversity Plus: SAg Assay for Monokine induced gamma interferon (MIG) Biomarker Activity (AID 2283092). To be noted: primary human HUVEC with PBMC; actives raise or lower the signal. In a few lines:
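Endothelial cells and PBMC were co-cultured, exposed to test chemicals, and sampled 24 h later. MIG was measured by ELISA, and responses were fitted in both directions relative to DMSO.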

Assay [8] is described as follows: BSK_SAg_PBMCCytotoxicity: PBMC Cytotoxicity Assessment in the BioMAP Diversity Plus: SAg Assay (AID 2283093).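 For AC50: PBMC superantigen activated with SEB plus TSST-1 one hour after compound addition.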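 Note: PBMC viability measured as Alamar Blue reduction fluorescence at 546/580 nm; fitted both ways against DMSO so a hit may be loss or gain of signal.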 To be noted: primary human HUVEC with PBMC. In a few lines: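 Alamar Blue reduction (6 h, ex/em 546/580 nm) read after 90 h culture of PBMC pre-dosed 1 h then stimulated with SEB plus TSST-1, 20 ng/mL each. Gain or loss of signal fitted relative to DMSO.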

Read-out in assay [9]: Interleukin-8 (IL8), CXCL8 (gene 3576)
The assay can be described thus: BSK_SAg_IL8: BioMAP Diversity Plus: SAg Assay for Interleukin-8 (IL8) Biomarker Activity (AID 2283094). To be noted: primary human HUVEC with PBMC; actives raise or lower the signal. In a few lines:
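Chemicals were dosed onto a human endothelial–PBMC co-culture, and IL-8 was quantified by ELISA after 24 h. Both increases and decreases were fitted relative to DMSO.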

A short description of assay [10]: BSK_SAg_Proliferation: Cell Proliferation Assessment in the BioMAP Diversity Plus: SAg Assay (AID 2283095).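 Note: relative cell number as total protein by SRB absorbance in sub-confluent culture.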 Particulars: primary human HUVEC with PBMC. In a few lines: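 Absorbance of sulforhodamine B at 560 nm reports total protein in a human vascular endothelial/PBMC co-culture after 96 h chemical exposure. Gain or loss of signal is fitted in both directions against DMSO.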

Assay [11] in a line: BSK_SAg_SRB: Viability Assessment in the BioMAP Diversity Plus: SAg Assay (AID 2283096).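 Note: cells read one day after compound addition; hits may be either gain or loss of signal compared with DMSO.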 To be noted: primary human HUVEC with PBMC. An outline of the steps: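 SRB absorbance at 560 nm served as the viability read-out. Cells (HUVEC plus peripheral blood mononuclear cells) were TCA-fixed and stained 24 h post-dosing; activity fitted in both directions against DMSO controls.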

The target of assay [12] is human CYP2A6, CYP2A6 (gene 1548) (UniProt P11509). The assay can be described thus: NVS_ADME_hCYP2A6: NovaScreen (NVS) CYP450-related Enzyme Activity (ADME) Assay for human CYP2A6 (AID 2283099; active = hit-call score of the fitted dose curve at least 0.9, where 1 is the maximum). In a few lines: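 Compounds screened at 10 uM (duplicate) and, if active, titrated to a 20 uM top concentration against insect-cell-expressed CYP2A6. Loss of fluorescent product signal after 0.5 h, relative to acetonitrile baseline, indicates inhibition.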

The target in assay [13] is human CYP1A1, CYP1A1 (gene 1543) (UniProt P04798). The assay can be described thus: NVS_ADME_hCYP1A1: NovaScreen (NVS) CYP450-related Enzyme Activity (ADME) Assay for human CYP1A1 (AID 2283100; active = hit-call score of the fitted dose curve at least 0.9, where 1 is the maximum). In a few lines: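 Chemicals were first tested in duplicate at 10 uM, and those passing a 30% inhibition threshold were rerun as concentration series topping at 20 uM. Fluorescence read-out of recombinant enzyme turnover after 1 h, relative to acetonitrile.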

Assay [14] deals with human CYP2B6, CYP2B6 (gene 1555) (UniProt P20813). The assay is described as follows: NVS_ADME_hCYP2B6: NovaScreen (NVS) CYP450-related Enzyme Activity (ADME) Assay for human CYP2B6 (AID 2283101; active = hit-call score of the fitted dose curve at least 0.9, where 1 is the maximum). In a few lines: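 Cell-free recombinant enzyme assay with a fluorogenic substrate; fluorescence intensity read 1 hour after dosing. Loss of signal relative to acetonitrile negative control indicates inhibition. Primary screen run in duplicate at 10 uM, actives then tested in concentration series.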

Assay [15] concerns the target human CYP2D6, CYP2D6 (gene 1565) (UniProt P10635). The assay is described as follows: NVS_ADME_hCYP2D6: NovaScreen (NVS) CYP450-related Enzyme Activity (ADME) Assay for human CYP2D6 (AID 2283107; active = hit-call score of the fitted dose curve at least 0.9, where 1 is the maximum). An outline of the steps: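 Fluorescence readout of recombinant CYP2D6 (insect-cell derived) activity after 1 h incubation with test chemical. Acetonitrile served as baseline, loss-of-signal direction. Single-concentration duplicate screening at 10 uM preceded concentration-response retesting.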

Read-out in assay [16]: Tumor necrosis factor (Homo sapiens) (UniProt P01375)
The assay can be described thus: BSK_LPS_TNFa: BioMAP Diversity Plus: LPS Assay for Tumour Necrosis Factor alpha (TNFa) Biomarker Activity (AID 2283085).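 Note: TNFa protein level quantified by ELISA in the co-culture.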 To be noted: primary human HUVEC with PBMC; actives raise or lower the signal. In a few lines: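 Cells (umbilical vein endothelium plus peripheral blood mononuclear cells) were dosed with chemical, incubated 24 h, then TNFa was quantified by ELISA; values derive from bidirectional fitting with DMSO as baseline.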

Chain of E-selectin (Homo sapiens) (P16581 whole entry, looked up): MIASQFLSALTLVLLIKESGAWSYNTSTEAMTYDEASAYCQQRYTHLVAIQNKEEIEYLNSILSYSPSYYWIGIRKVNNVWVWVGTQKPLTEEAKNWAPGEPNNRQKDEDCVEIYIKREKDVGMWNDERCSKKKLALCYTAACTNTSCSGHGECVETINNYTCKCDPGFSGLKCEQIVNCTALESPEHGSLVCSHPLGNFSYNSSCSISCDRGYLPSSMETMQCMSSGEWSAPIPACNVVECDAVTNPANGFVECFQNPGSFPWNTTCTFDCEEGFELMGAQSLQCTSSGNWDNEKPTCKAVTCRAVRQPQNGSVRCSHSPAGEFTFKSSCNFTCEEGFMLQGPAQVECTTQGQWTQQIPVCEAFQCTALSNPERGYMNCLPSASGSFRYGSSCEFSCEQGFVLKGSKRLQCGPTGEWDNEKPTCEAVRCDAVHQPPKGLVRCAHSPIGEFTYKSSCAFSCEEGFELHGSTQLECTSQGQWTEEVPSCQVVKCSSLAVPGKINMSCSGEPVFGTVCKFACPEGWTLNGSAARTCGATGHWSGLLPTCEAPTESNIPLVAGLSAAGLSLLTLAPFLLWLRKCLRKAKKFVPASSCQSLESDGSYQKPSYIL
Chain of Tumor necrosis factor (Homo sapiens) (P01375 whole entry, looked up): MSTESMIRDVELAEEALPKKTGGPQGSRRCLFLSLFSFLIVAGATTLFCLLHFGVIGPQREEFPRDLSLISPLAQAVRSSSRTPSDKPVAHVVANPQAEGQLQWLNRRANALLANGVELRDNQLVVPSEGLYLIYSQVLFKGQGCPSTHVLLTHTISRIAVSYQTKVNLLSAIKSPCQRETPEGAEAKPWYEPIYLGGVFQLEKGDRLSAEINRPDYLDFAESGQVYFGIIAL
Chain of human CYP2A6, CYP2A6 (gene 1548) (P11509 whole entry, looked up): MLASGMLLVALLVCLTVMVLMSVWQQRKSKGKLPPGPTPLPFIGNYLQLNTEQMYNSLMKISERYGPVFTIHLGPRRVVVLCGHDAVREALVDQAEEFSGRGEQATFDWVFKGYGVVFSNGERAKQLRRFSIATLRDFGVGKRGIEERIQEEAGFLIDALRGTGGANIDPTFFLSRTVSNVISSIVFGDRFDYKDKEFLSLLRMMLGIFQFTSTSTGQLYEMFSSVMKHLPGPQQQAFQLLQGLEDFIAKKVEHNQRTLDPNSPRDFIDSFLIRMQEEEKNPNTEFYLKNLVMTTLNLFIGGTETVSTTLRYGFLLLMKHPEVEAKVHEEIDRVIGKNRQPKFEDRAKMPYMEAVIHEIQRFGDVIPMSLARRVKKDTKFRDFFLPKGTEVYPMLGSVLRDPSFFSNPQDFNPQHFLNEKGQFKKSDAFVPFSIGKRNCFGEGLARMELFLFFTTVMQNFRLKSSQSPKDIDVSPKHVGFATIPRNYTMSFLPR
Chain of human CYP1A1, CYP1A1 (gene 1543) (P04798 whole entry, looked up): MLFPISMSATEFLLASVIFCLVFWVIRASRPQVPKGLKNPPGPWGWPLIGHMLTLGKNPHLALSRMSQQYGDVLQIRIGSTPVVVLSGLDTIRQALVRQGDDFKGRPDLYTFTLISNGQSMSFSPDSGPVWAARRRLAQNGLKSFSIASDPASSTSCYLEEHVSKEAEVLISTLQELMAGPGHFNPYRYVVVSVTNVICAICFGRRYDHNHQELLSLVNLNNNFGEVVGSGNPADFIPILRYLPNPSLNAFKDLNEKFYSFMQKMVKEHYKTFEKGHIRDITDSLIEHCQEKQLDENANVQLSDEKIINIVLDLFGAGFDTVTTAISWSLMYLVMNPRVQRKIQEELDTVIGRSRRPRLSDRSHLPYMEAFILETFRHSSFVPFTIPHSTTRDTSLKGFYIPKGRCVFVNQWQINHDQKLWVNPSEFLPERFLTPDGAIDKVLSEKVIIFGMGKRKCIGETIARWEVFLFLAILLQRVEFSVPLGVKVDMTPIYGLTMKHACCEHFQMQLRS
Chain of human CYP2B6, CYP2B6 (gene 1555) (P20813 whole entry, looked up): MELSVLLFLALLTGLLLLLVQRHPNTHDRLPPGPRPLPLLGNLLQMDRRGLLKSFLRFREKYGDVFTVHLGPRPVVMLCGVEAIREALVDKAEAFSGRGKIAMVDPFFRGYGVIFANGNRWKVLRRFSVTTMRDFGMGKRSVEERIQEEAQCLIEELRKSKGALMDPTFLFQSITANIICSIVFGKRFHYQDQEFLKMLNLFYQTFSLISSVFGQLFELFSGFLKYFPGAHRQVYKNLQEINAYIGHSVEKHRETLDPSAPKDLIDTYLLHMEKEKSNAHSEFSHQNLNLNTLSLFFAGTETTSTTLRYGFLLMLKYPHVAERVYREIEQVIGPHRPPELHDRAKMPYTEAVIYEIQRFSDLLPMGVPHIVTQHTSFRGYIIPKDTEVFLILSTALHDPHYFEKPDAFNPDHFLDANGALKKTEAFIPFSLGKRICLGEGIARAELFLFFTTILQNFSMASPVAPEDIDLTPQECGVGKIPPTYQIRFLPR
Chain of human CYP2D6, CYP2D6 (gene 1565) (P10635 whole entry, looked up): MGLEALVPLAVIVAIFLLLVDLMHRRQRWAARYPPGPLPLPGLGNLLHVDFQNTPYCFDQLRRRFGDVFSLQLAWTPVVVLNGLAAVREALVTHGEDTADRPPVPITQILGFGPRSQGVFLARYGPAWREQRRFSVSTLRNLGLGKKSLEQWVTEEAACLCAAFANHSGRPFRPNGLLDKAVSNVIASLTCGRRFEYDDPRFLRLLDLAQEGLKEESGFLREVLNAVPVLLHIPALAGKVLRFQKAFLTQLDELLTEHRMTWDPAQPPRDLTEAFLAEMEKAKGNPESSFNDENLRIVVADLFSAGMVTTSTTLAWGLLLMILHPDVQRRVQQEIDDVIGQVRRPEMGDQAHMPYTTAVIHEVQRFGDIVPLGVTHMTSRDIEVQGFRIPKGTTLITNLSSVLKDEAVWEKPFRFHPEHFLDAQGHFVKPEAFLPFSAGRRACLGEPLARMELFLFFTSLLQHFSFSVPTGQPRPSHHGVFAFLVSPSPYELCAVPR

Consider `Nc1ccc(N=Nc2ccccc2)cc1`, for which the half-maximal activity concentration (AC50) is 3.55 µM (active) in assay [1], 14.2 µM (active) in assay [4] and 0.261 µM (active) in [14]. For the same compound, the outcome is “inactive” in assay [2]; “inactive” in assay [3]; “inactive” with CD38, CD38 (gene 952); “inactive” with CD40, CD40 (gene 958); “inactive” with CD69, CD69 (gene 969); “inactive” in [5]. For the same compound, the result in [6], in [7], in assay [8], in assay [9], in [10] and in [11] was inactive. In addition, the call in assay [12], in assay [13] and in [15] was inactive.

On to `CC(C)(O)c1cnn2c(-c3ccc(F)c(-c4c(F)cccc4C#N)c3)cnc2n1`, for which the AC50 in assay [1] is 30.6 µM (active); in [16], 9.68 µM (active); in assay [4] it was 20 µM (active); with CD40, CD40 (gene 958) it was 20 µM (active); in assay [8] it was 7.8 µM (active); in assay [9], 4.31 µM (active). Further, the outcome in [3] was “inactive”; in the assay with CD38, CD38 (gene 952) it was “inactive”; with CD69, CD69 (gene 969), “inactive”; in [5], “inactive”; in assay [6], “inactive”; in [7], “inactive”. For the same compound, the result in assay [10] and in assay [11] was inactive.

Consider `COc1cc(C=O)cc2c1[C@H](COC(N)=O)[C@]1(OC(C)=O)ON2C[C@H]2[C@@H]1N2C(C)=O`, for which the result in [1] was inactive. In addition, the AC50 in assay [2] was 3.97 µM (active); in assay [3], 14.3 µM (active); in assay [4] it was 16.7 µM (active); in the assay with CD38, CD38 (gene 952) it was 15.9 µM (active); in the assay with CD40, CD40 (gene 958), 18.2 µM (active); with CD69, CD69 (gene 969), 13.2 µM (active). Also, the AC50 in [5] is 5.75 µM (active); in assay [6] it was 21.4 µM (active); in [7] it was 28.7 µM (active); in [8] it was 4.25 µM (active); in assay [9] it was 8.56 µM (active); in [10] it was 0.402 µM (active). In addition, the AC50 in assay [11] was 4.34 µM (active).

In the case of `CCN(CC)N=O`, the outcome in assay [1] is “inactive”; in [2], “inactive”; in [3] it was “inactive”; in [4] it was “inactive”; in the assay with CD38, CD38 (gene 952), “inactive”; with CD40, CD40 (gene 958), “inactive”. In addition, the outcome with CD69, CD69 (gene 969) is “inactive”; in assay [5], “inactive”; in [6] it was “inactive”; in assay [7], “inactive”; in assay [8], “inactive”; in assay [9] it was “inactive”. The result in assay [10] and in assay [11] was inactive.

The term AC50 denotes the concentration giving half of the maximal activity seen.

These data come from PubChem BioAssay (EPA / NIEHS).
